Assay outcomes as filed in PubChem BioAssay.
Hits are enriched below; roughly 28% of the tested compounds scored in any of these assays.
CYP2C9 inh = inhibitors of human CYP2C9. P11712. CYP2C9 Supersomes, luciferin-H conversion, luminescence. inhibition, % at 5 µM. 96,000 compounds, 20% hits. AID 777;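 active = blocking of liver enzyme CYP2C9 beyond about 50% at 5 µM, limit read from the data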
CYP2C9 activ = CYP2C9 (human) activation. P11712. recombinant CYP2C9, luciferin-H conversion, luminescence; active compounds read high; factor 1 = untreated enzyme, 0 = blocked. activation factor at 5 µM. 96,000 compounds, 1.4% hits. AID 1024;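 active = activation factor of 2 or more for CYP2C9 at a 5 µM dose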;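 note: 0 = sulfaphenazole-blocked wells and 1 = vehicle-only wells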
CD11b adhes inh = CD11b/CD18-fibrinogen binding inhibition. inhibition, % at 10 µM. P05107+P11215. K562 CD11b/CD18 adhesion to fibrinogen, ATPlite luminescence; Mn2+ added to activate the integrin. 93,000 compounds, 0.54% hits. AID 1497;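 active = primary inhibition of 50% or more at 10 µM, then 40% or more on retest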
Target sequence (P05107 whole entry, looked up, other chains not shown): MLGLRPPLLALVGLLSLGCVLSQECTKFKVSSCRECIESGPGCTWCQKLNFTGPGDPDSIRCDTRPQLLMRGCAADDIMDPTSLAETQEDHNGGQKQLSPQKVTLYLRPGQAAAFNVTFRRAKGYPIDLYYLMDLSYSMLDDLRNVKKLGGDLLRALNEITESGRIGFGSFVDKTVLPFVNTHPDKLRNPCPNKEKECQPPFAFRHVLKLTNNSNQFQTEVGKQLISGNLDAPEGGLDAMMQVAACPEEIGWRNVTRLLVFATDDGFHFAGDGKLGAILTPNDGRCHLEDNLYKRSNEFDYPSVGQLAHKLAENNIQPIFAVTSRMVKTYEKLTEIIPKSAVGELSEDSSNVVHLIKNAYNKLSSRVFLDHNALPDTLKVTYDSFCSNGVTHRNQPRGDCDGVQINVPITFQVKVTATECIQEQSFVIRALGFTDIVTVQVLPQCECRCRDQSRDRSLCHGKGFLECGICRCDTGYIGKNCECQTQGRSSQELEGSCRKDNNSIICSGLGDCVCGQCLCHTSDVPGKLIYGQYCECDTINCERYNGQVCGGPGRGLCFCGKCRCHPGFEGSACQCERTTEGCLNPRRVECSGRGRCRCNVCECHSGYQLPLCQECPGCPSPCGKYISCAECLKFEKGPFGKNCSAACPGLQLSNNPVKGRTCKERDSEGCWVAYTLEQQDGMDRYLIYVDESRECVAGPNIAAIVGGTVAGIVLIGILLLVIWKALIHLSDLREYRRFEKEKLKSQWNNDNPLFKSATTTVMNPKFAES
CYP2C19 act = cytochrome P450 2C19 (human) activation | P33261 | recombinant CYP2C19, luciferin-H EGE luminescence; active compounds read high; 0 = fully inhibited enzyme, 1 = untreated enzyme | activation factor at 5 µM | 96,000 tested, under 10 active;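 active = activation factor of at least 2 at 5 µM in the primary screen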;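 note: 0 = wells with 2.5 mM tranylcypromine and 1 = vehicle-only wells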
CYP2C19 inhib = inhibitors of human CYP2C19 | inhibition, % at 5 µM | AID 778 | 96,000 compounds, 21% hits | CYP2C19 Supersomes, luciferin-H EGE luminescence, 30 min | P33261;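 active = CYP2C19 inhibition above a set limit at 5 µM in the primary screen, cut at about 50% in these data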;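 note: plate controls were negative control wells for no effect and 2.5 mM tranylcypromine positive control for full effect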
Mac1 fbg enh = CD11b/CD18-fibrinogen binding enhancement; K562 CD11b/CD18 adhesion to fibrinogen, ATPlite luminescence; activation, % at 10 µM; 93,000 compounds, 0.07% hits; AID 1499;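 active = 10 µM primary screen giving 50% or more activity, confirmed by 40% or more on retest at that dose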
The depositor's hits bear a star; . = not tested or not shown.

SMILES	CYP2C9 inh	CYP2C9 activ	CD11b adhes inh	CYP2C19 act	CYP2C19 inhib	Mac1 fbg enh
O=c1c(Cl)nc2cc(Cl)ccc2n1CCNc1ncc(C(F)(F)F)cc1Cl	47	0.5	.	0.3	73*	.
COc1ccc(C)cc1S(=O)(=O)N(CC(=O)N1CCCC1)c1ccccc1	89*	0.1	-1	0.9	14	6
Cc1ccc(-n2c(C)cc(C3N=C(N)Nc4nc5ccccc5n43)c2C)c(C)c1 (stereo unspecified)	77*	0.2	20	0.4	61*	-8
COc1ccc(S(=O)(=O)N2CCOCC2)cc1C(=O)Nc1cc(C)on1	-31	1.3	-7	1.1	-11	2
Cc1ccc(-c2nnn(CC(=O)N(CC(=O)NCc3ccccc3)c3cccc(C)c3C)n2)o1	78*	0.2	-2	0.6	41	4
Cc1cc(C)c(S(=O)(=O)N(CC(=O)NCc2cccnc2)C2CCCCC2)c(C)c1	94*	0.1	-1	0	99*	3
CN(C(=O)CCc1nc2ccccc2s1)c1ccccc1	1	1	-34	0.3	70*	-1
CC1(C)CC(=O)C2=C(C1)N=C1c3ccccc3C(=O)C1C2c1ccc(Cl)cc1 (stereo unspecified)	92*	0.1	18	0.2	81*	1
CN1C(=O)N(C)C2C1NC(=O)N2C (stereo unspecified)	-13	1.1	-4	1.1	-12	-1
CC(=O)NC1=NN(C(C)=O)C(c2sccc2C)S1 (stereo unspecified)	21	0.8	7	0.7	34	-1
O=C(Nc1ccccc1Br)C1CCC(=O)N1Cc1ccccc1Cl (stereo unspecified)	45	0.6	1	0.8	22	-1
Cc1cc(N2CCCC2=O)cc(C)c1S(=O)(=O)NCCOc1ccccc1	92*	0.1	-17	0.1	88*	0
Cc1ccc(-c2nc(CSCC(=O)NCCCN3CCOCC3)c(C)o2)cc1	11	0.9	-4	0.9	11	2
Cc1ccc(Cl)cc1NC(=O)CSC(N)=O	27	0.7	-14	0.3	72*	-5
CN(C(=O)C1CCN(S(=O)(=O)c2cccs2)CC1)C1CCCCC1	-5	1	3	0.9	13	0
COCCn1c(SCC(=O)NCC2CCCO2)nc2c(c1=O)SC(C)C2 (stereo unspecified)	-2	1	-11	1	-4	-5
CN(C)CCN(Cc1ccccc1)c1ccnc(N(C)C)c1C#N	2	1	-6	1	-3	2
CN(CC(=O)NCCC1=CCCCC1)S(=O)(=O)c1ccc2c(c1)CCC(=O)N2	32	0.7	-7	1	4	0
Cc1ccc(NC(=O)C2CCCO2)cc1[N+](=O)[O-] (stereo unspecified)	.	.	-3	.	.	10
O=C(CC(c1ccco1)C1CCCCC1=O)c1ccco1 (stereo unspecified)	55*	0.4	-14	0.5	53*	-7
Cn1cnnc1SC(C(=O)Nc1cc(Cl)cc(Cl)c1)c1ccccc1 (stereo unspecified)	18	0.8	0	1.1	-12	-6
Cc1nc(-c2coc3cc(O)c(C)cc3c2=O)cs1	4	1	23	0.3	68*	-6
Cc1ccc(NC(=O)C(C)c2ccc([N+](=O)[O-])cc2)cc1Cl (stereo unspecified)	.	.	60	.	.	-9
O=C(CSc1nnnn1-c1cccnc1)Nc1ccc(OCc2ccccc2)cc1	47	0.5	0	0.9	14	2
O=C(NCC1COc2ccccc2O1)C1CCCN(S(=O)(=O)c2cccc3cccnc23)C1 (stereo unspecified)	-93	1.9	-4	0.2	75*	3
SMILES	CYP2C9 inh	CYP2C9 activ	CD11b adhes inh	CYP2C19 act	CYP2C19 inhib	Mac1 fbg enh
Cc1ccc2nc(NC(=O)CCCc3nc4ccccc4s3)sc2c1	2	1	-26	0.9	7	-1
Cc1cc2nc(-c3ccc(SCC(=O)N4CCN(C(=O)c5ccco5)CC4)nc3)[nH]c2cc1C	84*	0.2	.	0.3	72*	.
NC(=O)c1sc2cc(C(F)(F)F)cnc2c1-c1cccs1	24	0.8	-28	0.8	20	-1
Cc1ccc(Cn2nnc3c(=O)[nH]c(C4CCCN(C(=O)Nc5ccc(F)cc5F)C4)nc32)cc1 (stereo unspecified)	54*	0.5	.	0.6	40	.
COC(=O)c1ccccc1NC(=O)CN1CCC(NC(=O)c2ccc(C)cc2)CC1	67*	0.3	-8	0.1	88*	4
CCOc1ccc(Br)cc1/C=N/O	3	1	-15	0.9	8	-1
Cc1nnc(NC(=O)CCC(=O)NCc2ccco2)s1	1	1	-18	0.9	6	0
O=C(Nn1cnnc1)c1cc(-c2ccccn2)nc2ccccc12	38	0.6	-5	1	2	-6
Cc1cccc(-c2c3c(=O)n(C)c(=O)n(C)c3cn2C(C)C)c1	57*	0.4	-2	0.8	22	-1
CN(C)S(=O)(=O)c1cccc(NC(=O)c2cc3ccccc3o2)c1	61*	0.4	11	0.8	21	-7
CCN(CC)S(=O)(=O)c1cccc2cccnc12	-379	4.8*	-8	0.7	34	0
CCn1c(SCC(=O)Nc2ccc3c(c2)OCCO3)nnc1-c1ccco1	21	0.8	-13	0.8	15	0
CCn1c(SCC(=O)N2CCc3ccccc32)nnc1-c1ccco1	33	0.7	-4	0.5	51*	-2
CCOC(=O)c1cnc2c(OC)cccc2c1N1CCN(c2ccc(OC)cc2)CC1	73*	0.3	-22	0.3	67*	3
CCCNS(=O)(=O)c1ccc(OCC(=O)NCc2ccc3c(c2)OCO3)cc1	62*	0.4	-7	0.5	54*	2
O=C(C(Cc1ccccc1)n1cccc1)N1CCN(c2cccc(Cl)c2)CC1 (stereo unspecified)	70*	0.3	19	0.2	82*	1
CCOC(=O)CN(C(=O)Cn1nnc(-c2ccc(C)cc2)n1)C(CC)C(=O)NC1CCCC1 (stereo unspecified)	30	0.7	7	0.8	25	3
CSc1nnc2c3ccccc3n(CCc3ccccc3)c2n1	9	0.9	-12	0.4	61*	-3
CCCCn1c(N)c(NCC(C)C)c(=O)[nH]c1=O	.	.	9	.	.	-1
Cc1ccc(OCc2ccc(C(=O)O)o2)c([N+](=O)[O-])c1	.	.	5	.	.	0
COCCN(CC(=O)Nc1ccccc1)S(=O)(=O)c1ccc(S(=O)(=O)N2CCCC2)cc1	73*	0.3	10	0.9	11	1
